# About 410 targets per protein were measured; listed, in parts, are those with the strongest signals and a random draw of the rest.
# Tests used:
# Test in all cases: glycan array binding signal (z-score within array); higher = stronger binding
# Conditions in all cases: glycan notation: IUPAC condensed, linker removed
# [1] = biological target: Fuc(a1-2)Gal(b1-4)GlcNAc(b1-2)Man(a1-3)[Fuc(a1-2)Gal(b1-4)GlcNAc(b1-2)Man(a1-6)]Man(b1-4)GlcNAc(b1-4)GlcNAc
# How it was run: (§1)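 Columns mapping to the same glycan were averaged after glycan names were converted to IUPAC-condensed notation. The data come from 3228 arrays in the Consortium for Functional Glycomics database, limited to those with an available protein sequence. Binding is reported as a within-array Z-score averaged across arrays of one protein sequence and across linkers.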
# [2] = biological target: Fuc(a1-2)Gal(b1-4)GlcNAc(b1-2)[Fuc(a1-2)Gal(b1-4)GlcNAc(b1-4)]Man(a1-3)[Fuc(a1-2)Gal(b1-4)GlcNAc(b1-2)Man(a1-6)]Man(b1-4)GlcNAc(b1-4)GlcNAc
# How it was run: as §1
# [3] = biological target: Fuc(a1-2)Gal(b1-4)GlcNAc(b1-3)Gal(b1-4)GlcNAc(b1-2)Man(a1-3)[Fuc(a1-2)Gal(b1-4)GlcNAc(b1-3)Gal(b1-4)GlcNAc(b1-2)Man(a1-6)]Man(b1-4)GlcNAc(b1-4)GlcNAc
# How it was run: as §1
# [4] = biological target: Fuc(a1-2)Gal(b1-4)[Fuc(a1-3)]GlcNAc(b1-3)Gal(b1-4)[Fuc(a1-3)]GlcNAc(b1-3)Gal(b1-4)[Fuc(a1-3)]GlcNAc
# How it was run: as §1
# [5] = biological target: Fuc(a1-2)Gal6S(b1-3)GlcNAc6S
# How it was run: as §1
# [6] = biological target: Fuc(a1-2)[GalNAc(a1-3)]Gal(b1-4)GlcNAc(b1-3)Gal(b1-4)GlcNAc
# How it was run: as §1
# [7] = biological target: Fuc(a1-2)[GalNAc(a1-3)]Gal(b1-4)GlcNAc(b1-3)GalNAc
# How it was run: as §1
# [8] = biological target: Fuc(a1-2)[GalNAc(a1-3)]Gal(b1-4)[Fuc(a1-3)]GlcNAc
# How it was run: as §1
# [9] = biological target: Fuc(a1-3)[GalNAc(b1-4)]GlcNAc
# How it was run: as §1
# [10] = biological target: Gal(a1-3)Gal(b1-4)GlcNAc(b1-2)Man(a1-3)[Gal(a1-3)Gal(b1-4)GlcNAc(b1-2)Man(a1-6)]Man(b1-4)GlcNAc(b1-4)GlcNAc
# How it was run: as §1
# Gal(a1-3)GalNAc = biological target: Gal(a1-3)GalNAc
# How it was run: as §1
# [11] = biological target: Gal(a1-4)Gal(b1-4)GlcNAc(b1-2)Man(a1-3)[Gal(a1-4)Gal(b1-4)GlcNAc(b1-2)Man(a1-6)]Man(b1-4)GlcNAc(b1-4)GlcNAc
# How it was run: as §1
# [12] = biological target: Gal(b1-3)GalNAc(a1-3)[Fuc(a1-2)]Gal(b1-4)GlcNAc
# How it was run: as §1
# [13] = biological target: Gal(b1-3)GlcNAc(a1-3)Gal(b1-4)GlcNAc
# How it was run: as §1
# [14] = biological target: Gal(b1-3)GlcNAc(b1-2)Man(a1-3)[Gal(b1-3)GlcNAc(b1-2)Man(a1-6)]Man(b1-4)GlcNAc(b1-4)GlcNAc
# How it was run: as §1
# [15] = biological target: Gal(b1-4)GlcNAc(a1-6)Gal(b1-4)GlcNAc
# How it was run: as §1
# [16] = biological target: Gal(b1-4)GlcNAc(b1-2)Man(a1-3)[Gal(b1-4)GlcNAc(b1-2)Man(a1-6)]Man(b1-4)GlcNAc(b1-4)GlcNAc
# How it was run: as §1
# [17] = biological target: Gal(b1-4)GlcNAc(b1-2)[Gal(b1-4)GlcNAc(b1-6)]Man(a1-6)[Gal(b1-4)GlcNAc(b1-2)Man(a1-3)]Man(b1-4)GlcNAc(b1-4)[Fuc(a1-6)]GlcNAc
# How it was run: as §1
# [18] = biological target: Gal(b1-4)GlcNAc(b1-3)Gal(b1-4)GlcNAc
# How it was run: as §1
# [19] = biological target: Gal(b1-4)GlcNAc(b1-3)Gal(b1-4)GlcNAc(b1-2)[Gal(b1-4)GlcNAc(b1-3)Gal(b1-4)GlcNAc(b1-6)]Man(a1-6)[Gal(b1-4)GlcNAc(b1-3)Gal(b1-4)GlcNAc(b1-2)Man(a1-3)]Man(b1-4)GlcNAc(b1-4)GlcNAc
# How it was run: as §1
# [20] = biological target: Gal(b1-4)GlcNAc(b1-3)Gal(b1-4)GlcNAc(b1-3)Gal(b1-4)GlcNAc
# How it was run: as §1
# [21] = biological target: Gal(b1-4)GlcNAc(b1-3)Gal(b1-4)GlcNAc(b1-3)GalNAc
# How it was run: as §1
# [22] = biological target: Gal(b1-4)GlcNAc(b1-3)Gal(b1-4)GlcNAc(b1-3)[Gal(b1-4)GlcNAc(b1-3)Gal(b1-4)GlcNAc(b1-6)]GalNAc
# How it was run: as §1
# [23] = biological target: Gal3S(b1-3)[Fuc(a1-4)]GlcNAc
# How it was run: as §1
# [24] = biological target: Gal3S(b1-4)[Fuc(a1-3)]Glc6S
# How it was run: as §1
# Gal6S(b1-3)GlcNAc = biological target: Gal6S(b1-3)GlcNAc
# How it was run: as §1
# [25] = biological target: GalNAc(b1-4)GlcNAc(b1-2)Man(a1-3)[GalNAc(b1-4)GlcNAc(b1-2)Man(a1-6)]Man(b1-4)GlcNAc(b1-4)GlcNAc
# How it was run: as §1
# [26] = biological target: GlcNAc(a1-4)Gal(b1-4)GlcNAc(b1-3)Gal(b1-4)GlcNAc
# How it was run: as §1
# [27] = biological target: GlcNAc(b1-2)Man(a1-3)[GlcNAc(b1-2)Man(a1-6)]Man(b1-4)GlcNAc(b1-4)GlcNAc
# How it was run: as §1
# [28] = biological target: GlcNAc(b1-2)[GlcNAc(b1-6)]Man(a1-6)[GlcNAc(b1-2)Man(a1-3)]Man(b1-4)GlcNAc(b1-4)GlcNAc
# How it was run: as §1
# [29] = biological target: GlcNAc(b1-2)[GlcNAc(b1-6)]Man(a1-6)[GlcNAc(b1-2)Man(a1-3)]Man(b1-4)GlcNAc(b1-4)[Fuc(a1-6)]GlcNAc
# How it was run: as §1
# [30] = biological target: GlcNAc(b1-3)Gal(b1-4)GlcNAc(b1-2)Man(a1-3)[GlcNAc(b1-3)Gal(b1-4)GlcNAc(b1-2)Man(a1-6)]Man(b1-4)GlcNAc(b1-4)[Fuc(a1-6)]GlcNAc
# How it was run: as §1
# [31] = biological target: GlcNAc(b1-3)Gal(b1-4)GlcNAc(b1-3)Gal(b1-4)GlcNAc(b1-3)Gal(b1-4)GlcNAc(b1-3)Gal(b1-4)GlcNAc(b1-2)Man(a1-3)[GlcNAc(b1-3)Gal(b1-4)GlcNAc(b1-3)Gal(b1-4)GlcNAc(b1-3)Gal(b1-4)GlcNAc(b1-3)Gal(b1-4)GlcNAc(b1-2)Man(a1-6)]Man(b1-4)GlcNAc(b1-4)[Fuc(a1-6)]GlcNAc
# How it was run: as §1
# [32] = biological target: GlcNAc(b1-3)Gal(b1-4)GlcNAc(b1-3)[GlcNAc(b1-3)Gal(b1-4)GlcNAc(b1-3)]GalNAc
# How it was run: as §1
# GlcNAc(b1-6)GalNAc = biological target: GlcNAc(b1-6)GalNAc
# How it was run: as §1
# [33] = biological target: Man(a1-2)Man(a1-3)[Man(a1-2)Man(a1-6)]Man
# How it was run: as §1
# [34] = biological target: Man(a1-3)[Man(a1-6)]Man(b1-4)GlcNAc(b1-4)GlcNAc
# How it was run: as §1
# [35] = biological target: Neu5Ac(a2-3)Gal(b1-3)GlcNAc(b1-2)Man(a1-3)[Neu5Ac(a2-3)Gal(b1-3)GlcNAc(b1-2)Man(a1-6)]Man(b1-4)GlcNAc(b1-4)GlcNAc
# How it was run: as §1
# [36] = biological target: Neu5Ac(a2-3)Gal(b1-3)[GlcNAc(b1-6)]GalNAc
# How it was run: as §1
# [37] = biological target: Neu5Ac(a2-3)Gal(b1-4)[Fuc(a1-3)]GlcNAc(b1-6)[Neu5Ac(a2-3)Gal(b1-3)]GalNAc
# How it was run: as §1
# [38] = biological target: Neu5Ac(a2-3)[Neu5Ac(a2-6)]GalNAc
# How it was run: as §1
# [39] = biological target: Neu5Ac(a2-6)Gal(b1-4)GlcNAc(b1-2)Man(a1-3)Man(b1-4)GlcNAc(b1-4)GlcNAc
# How it was run: as §1
# [40] = biological target: Neu5Ac(a2-6)Gal(b1-4)GlcNAc(b1-2)Man(a1-3)[Man(a1-6)]Man(b1-4)GlcNAc(b1-4)GlcNAc
# How it was run: as §1
# [41] = biological target: Neu5Ac(a2-6)Gal(b1-4)GlcNAc(b1-2)Man(a1-3)[Neu5Ac(a2-3)Gal(b1-4)GlcNAc(b1-2)Man(a1-6)]Man(b1-4)GlcNAc(b1-4)GlcNAc
# How it was run: as §1
# [42] = biological target: Neu5Ac(a2-6)Gal(b1-4)GlcNAc(b1-2)Man(a1-3)[Neu5Ac(a2-6)Gal(b1-4)GlcNAc(b1-2)Man(a1-6)]Man(b1-4)GlcNAc(b1-4)[Fuc(a1-6)]GlcNAc
# How it was run: as §1
# [43] = biological target: Neu5Ac(a2-6)Gal(b1-4)GlcNAc(b1-2)Man(a1-6)[Gal(b1-4)GlcNAc(b1-2)Man(a1-3)]Man(b1-4)GlcNAc(b1-4)GlcNAc
# How it was run: as §1
# [44] = biological target: Neu5Ac(a2-6)Gal(b1-4)GlcNAc(b1-2)[Neu5Ac(a2-6)Gal(b1-4)GlcNAc(b1-4)]Man(a1-3)[GlcNAc(b1-4)][Neu5Ac(a2-6)Gal(b1-4)GlcNAc(b1-2)[Neu5Ac(a2-6)Gal(b1-4)GlcNAc(b1-6)]Man(a1-6)]Man(b1-4)GlcNAc(b1-4)GlcNAc
# How it was run: as §1
# [45] = biological target: Neu5Ac(a2-6)Gal(b1-4)GlcNAc(b1-6)[Gal(b1-3)GlcNAc(b1-3)]Gal(b1-4)Glc
# How it was run: as §1
binder,measurement,setting,value
RBMC2 (Vibrio cholerae) (protein) KISVRSGFAIDAIGASASTLVGGTGGNLNAAVNVKDIKAIDLTWGKYYWGGYHLLALDFRMSNGSVISMGSKNYAYSKQTERFTVPAGSRIKGIKAWTAGWLLDGVQFELA,glycan array binding signal (z-score),[1],1.19
same,glycan array binding signal (z-score),[2],0.016
same,glycan array binding signal (z-score),[3],3.69
same,glycan array binding signal (z-score),[4],-0.273
same,glycan array binding signal (z-score),[5],-0.121
same,glycan array binding signal (z-score),[6],-0.171
same,glycan array binding signal (z-score),[7],-0.327
same,glycan array binding signal (z-score),[8],-0.4
same,glycan array binding signal (z-score),[9],-0.311
same,glycan array binding signal (z-score),[10],3.79
same,glycan array binding signal (z-score),Gal(a1-3)GalNAc,-0.276
same,glycan array binding signal (z-score),[11],4.07
same,glycan array binding signal (z-score),[12],-0.258
same,glycan array binding signal (z-score),[13],-0.3
same,glycan array binding signal (z-score),[14],3.3
same,glycan array binding signal (z-score),[15],-0.466
same,glycan array binding signal (z-score),[16],-0.184
same,glycan array binding signal (z-score),[17],0.211
same,glycan array binding signal (z-score),[18],-0.235
same,glycan array binding signal (z-score),[19],-0.097
same,glycan array binding signal (z-score),[20],-0.368
same,glycan array binding signal (z-score),[21],-0.363
same,glycan array binding signal (z-score),[22],-0.254
same,glycan array binding signal (z-score),[23],-0.327
same,glycan array binding signal (z-score),[24],-0.305
same,glycan array binding signal (z-score),Gal6S(b1-3)GlcNAc,-0.328
same,glycan array binding signal (z-score),[25],1.47
same,glycan array binding signal (z-score),[26],-0.281
same,glycan array binding signal (z-score),[27],3.67
same,glycan array binding signal (z-score),[28],-0.232
same,glycan array binding signal (z-score),[29],-0.178
same,glycan array binding signal (z-score),[30],3.51
same,glycan array binding signal (z-score),[31],1.92
same,glycan array binding signal (z-score),[32],-0.222
same,glycan array binding signal (z-score),GlcNAc(b1-6)GalNAc,-0.19
same,glycan array binding signal (z-score),[33],-0.48
same,glycan array binding signal (z-score),[34],4.41
same,glycan array binding signal (z-score),[35],-0.017
same,glycan array binding signal (z-score),[36],-0.155
same,glycan array binding signal (z-score),[37],-0.025
same,glycan array binding signal (z-score),[38],-0.245
same,glycan array binding signal (z-score),[39],-0.132
same,glycan array binding signal (z-score),[40],12.3
same,glycan array binding signal (z-score),[41],3.39
same,glycan array binding signal (z-score),[42],3.57
same,glycan array binding signal (z-score),[43],3.52
same,glycan array binding signal (z-score),[44],-0.425
same,glycan array binding signal (z-score),[45],-0.398

# From the supplement of paper PMC8728848
